From PubChem
FLuc modulator – qHTS profiling assay for firefly luciferase inhibitor/activator using purifed enzyme and Km concentrations of substrates (counterscreen for miR-21 project). purified FLuc, Km substrates, luminescence inhibition. actives 6.9% (n = 360,000). Potency, µM (highest dose often 57.5 µM), for inactives: at the highest dose activity change, negative = inhibition, most hits filed as inhibitors. AID 588342, 2011. Luciferin 4-monooxygenase (Photinus pyralis), P08659;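 also: plate controls were vehicle for no effect and reference inhibitor for full effect; nearly all actives have a fitted effect of over 55% in size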
Target sequence (P08659 whole entry, looked up): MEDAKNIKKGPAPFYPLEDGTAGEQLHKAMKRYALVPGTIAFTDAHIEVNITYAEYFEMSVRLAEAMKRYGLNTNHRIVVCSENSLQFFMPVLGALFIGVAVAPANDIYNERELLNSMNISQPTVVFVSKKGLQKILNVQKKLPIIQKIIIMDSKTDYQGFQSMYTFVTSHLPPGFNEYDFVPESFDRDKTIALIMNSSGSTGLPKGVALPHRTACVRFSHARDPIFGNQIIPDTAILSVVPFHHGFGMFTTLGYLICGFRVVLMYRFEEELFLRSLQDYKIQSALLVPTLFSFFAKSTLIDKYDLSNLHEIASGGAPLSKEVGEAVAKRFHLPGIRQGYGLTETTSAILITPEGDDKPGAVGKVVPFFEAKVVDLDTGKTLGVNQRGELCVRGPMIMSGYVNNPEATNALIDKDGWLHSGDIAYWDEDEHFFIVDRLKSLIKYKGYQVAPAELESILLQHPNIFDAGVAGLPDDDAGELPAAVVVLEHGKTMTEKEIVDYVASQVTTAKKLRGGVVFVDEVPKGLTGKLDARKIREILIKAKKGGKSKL
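Purified P. pyralis luciferase (10nM final) with 10uM D-luciferin and 10uM ATP (Km levels) in 50mM Tris acetate pH 7.5, 10mM Mg acetate, 0.01% Tween-20, 0.05% BSA; qHTS 6-point titration, ~60 µM downward; luminescence read.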
ELG1 genotox – qHTS screen for small molecules that induce genotoxicity in human embryonic kidney (HEK293T) cells expressing luciferase-tagged ELG1 | AID 504466, 2011 | actives 1.3% (n = 330,000) | HEK293T ELG1-luciferase reporter, luminescence, 16 h | Potency, µM (doses to about 46 µM), without a hit: top-dose activity change, positive = activation, actives largely listed as activators; also: % of control where 0% means no effect; nearly all actives have a fitted effect of over 60% in size
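HEK293T cells expressing luciferase-tagged ELG1 were treated with compound or DMSO for 16 hr at 37°C. Luciferase activity was then read after 30 min with ONE-Glo at room temperature; rising signal flags genetic stress.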
Rab9 prom act – qHTS Assay for Rab9 Promoter Activators; Potency, µM (titrated, usually from 9.22 µM), for inactives: at the top dose activation, negative = inhibition, hits mostly activators; Huh7 Rab9 promoter-luciferase reporter, luminescence, 24 h; AID 485297, 2010; actives 2.8% (n = 320,000); also: % of control where 0% means no effect; nearly all actives have a fitted effect of over 60% in size
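Measured in stably transfected Huh7 cells bearing a Rab9 promoter–luciferase construct: 24 h compound treatment at 37 °C, followed by luminescence detection.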
SMN2 splice enh – qHTS Assay for Enhancers of SMN2 Splice Variant Expression; HEK293 SMN2-luciferase splicing reporter, luminescence, 30-36 h; Potency, µM (doses to about 46.1 µM), inactives show top-dose activity change, positive = activation, hits mostly activators; actives 2.8% (n = 210,000); AID 1458, 2008; also: % of control where 0% means no effect; nearly all actives have a fitted effect of over 55% in size
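HEK293 cells carry an SMN2 […]–luciferase reporter in which exon 7 inclusion puts luciferase in frame. Cells were plated 10-12 h before compound addition, then incubated 30-36 h at 37C. ONE-Glo luminescence was read; sodium butyrate at 4.5 mM final served as control.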
NPC1 promoter act – qHTS Assay for NPC1 Promoter Activators. Huh7 NPC1 promoter luciferase reporter, 24 h. Potency, µM (highest dose often 9.22 µM), inactives show at the top dose activation, most hits filed as activators. actives 2.4% (n = 320,000). AID 485313, 2010; also: % of control where 0% means no effect; nearly all actives have a fitted effect of over 60% in size
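Readout is luciferase luminescence, reflecting NPC1 promoter activation in stably transfected Huh7 cells after 24 h compound exposure at 37 °C in reduced-serum medium with 10% FBS.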
The depositor's hits bear a star; u = inconclusive; x = no result shown; [ ] = remark or other dose. Only some compounds are listed: those with a hit (about 7.5% of all), similar ones and a draw of the others. Calls follow the shape of the dose curve; as a rule, active = well fitted curve in the direction sought with a large enough effect; inconclusive = small, poorly fitted or top-dose-only effect, or another doubt; inactive = no such curve, though single readings can be large; an effect the other way counts as inactive or inconclusive. Potency is read from the fitted curve at half-maximal effect.

SMILES	FLuc modulator	ELG1 genotox	Rab9 prom act	SMN2 splice enh	NPC1 promoter act
Cc1nnc(NC(=O)c2ccc3c(c2)C(=O)N(CC2CCCO2)C3=O)s1 (configuration not stated)	5.4µM*	7%	2%	-3%	-2%
O=C(COC(=O)c1ccc2c(c1)OCCO2)NC1CCCCC1	-15%	-3%	0%	x	-1%
N#Cc1c(/N=C/c2ccco2)sc2c1CCC2	2.4µM*	2%	-1%	x	-3%
CC(NC(=O)c1noc2c1CCCC2)c1ccccc1 (configuration not stated)	-3%	-1%	-4%	-17%	-1%
Cc1c(C(=O)O)c(=O)n(-c2ccccc2)n1-c1ccccc1	-1%	-3%	-2%	1%	-3%
O=C(NC(=S)NC1CCCC1)c1ccccc1	17µM*	u	u	x	u
Cc1ccc(CNc2nc3ccccc3n2C)cc1	2.4µM*	u	0.5µM*	x	0.5µM*
S=C(Nc1ccccc1)Nc1ccc(Br)cn1	-1%	3%	4%	-24%	-8%
O=C(Nc1nc2c(F)cccc2s1)c1ccc([N+](=O)[O-])o1	u	2%	u	x	4µM*
Nc1nc(-c2cccnc2)nc2sc3c(c12)CCCC3	1.1µM*	7.3µM*	3.2µM*	11µM*	2µM*
N#Cc1ccccc1-c1ccc2ncnc(N3CCNCC3)c2c1	x	x	x	6%	x
O=C(OCc1c(-c2ccccc2)ncc2ccccc12)N1CCOCC1	2.7µM*	5%	-4%	x	-2%
COc1ccccc1CN1CC(C(=O)NCc2cc(C)on2)CCC1=O (configuration not stated)	-8%	9%	-5%	x	1%
COc1ccccc1NC(=O)c1cc2c(CO)cnc(C)c2oc1=Nc1ccc(OC)c(OC)c1	1%	-11%	-10%	x	-8%
CC(=O)N1CCN(C(=O)c2ccc3oc(CCCc4ccccc4)nc3c2)CC1	3%	0%[9.26 µM]	5%	x	-5%
CN1CCC(N(C)C(=O)c2cc(=O)c3ccccc3o2)CC1	-2%	-1%	-1%	-8%	19%
COc1ccccc1N1C(=O)S/C(=C\c2cc(C)n(C)c2C)C1=O	12µM*	u	2.5µM*	14µM*	3.5µM*
Cc1[nH]nc2c1C1(CCOCC1)C(C#N)=C(N)O2	2%	-3%	1%	2%	1%
O=C(NCCC1=CCCCC1)c1ccc(Cl)cc1	1.3µM*	u	0.28µM*	x	0.32µM*
Cc1ccc2nc(-c3cccnc3)c(Nc3ccccc3C)n2c1	-1%	-10%	-10%	-4%	1%
COC(=O)c1ccccc1OCC(=O)NC1CCCCC1	u	21µM*	23%	5%	16%
Cc1ccc(C(=O)Nc2ccc(OCc3ccccc3)cc2)cc1[N+](=O)[O-]	0%	2%	7%	-14%	-3%
C[C@H](NC(N)=O)C(=O)Nc1ccc(OCc2ccccc2)cc1	u	14%	3.5µM*	16µM*	u
COc1cccc(C(=O)N/N=c2\oc3c(OC)cccc3cc2C(=O)NCc2ccccc2)c1	5%	7%	3%	-20%	7%
O=C(CSc1nnc(Nc2ccccc2)s1)NN1C(=O)NC2(CCCCC2)C1=O	19µM*	1%	-6%	-6%	3%
N/C(Cc1ccc(Cl)cc1Cl)=N\OC(=O)Cc1ccccc1	15µM*	0%	-3%	8%	-1%
COc1cc(OC)cc(-c2nc(-c3ccccc3)no2)c1	-14%[2.3 µM]	u	u	22µM*	u
CCN(CC)c1ccc(C(=O)n2cnc3ccccc32)cc1	5.4µM*	7%	u	2%	u
C=CCNC(=S)N1CC2(C)CN(C(=S)NCC=C)CC(C)(C1)C2=O	-1%	-1%	2%	x	0%
CCOc1ccc(-c2cc(-c3nc(-c4ccc(C)cc4)no3)[nH]n2)cc1	21µM*	x	x	x	x
